# ssDAF-12 act = activates DAF-12 receptor from parasite S. stercoralis | HEK293 ssDAF-12/GRIP1 lit1-tk-luc reporter, luminescence; % of 3 µM dafachronic acid response | AID 652126 | activation, % at 6.8 µM | 370,000 tested, 1% active;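 active means activation above the mean over all tested compounds plus 3 SD, cut at about 0.9% in these data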;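 further: 0% = DMSO-only wells and 100% = 3 µM delta7-dafachronic acid wells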
# hcDAF12 agonist = H. contortus DAF-12 activation, primary screen. 370,000 tested, 1.4% active. activation, % at 6.8 µM. HEK293 hcDAF-12 lit1-tk-luc reporter, luminescence; 0% DMSO, 100% Δ7-dafachronic acid;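 active means activation above the mean of all tested compounds plus 3 SD, cut at about 5.5% in these data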;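 further: 100% = response to 3 µM Δ7-dafachronic acid high control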
# DAX1 inh-1 = blocks DAX1 repression of SF-1 activated StAR promoter. HEK293T StAR-luciferase reporter, SF-1/DAX-1 repression relief. inhibition, % at 6.8 µM. 370,000 tested, 1.1% active. AID 652010;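 active means inhibition above the mean over all tested compounds plus 3 SD, cut at about 3.6% in these data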;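 further: 0% = DAX-1 cells with DMSO and 100% = cells lacking DAX-1 with DMSO; higher inhibition means more luminescence from relief of DAX-1 repression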
# hgDAF-12 ag = activates the H. glycines DAF-12 receptor ligand-binding domain. HEK293 GAL4-hgDAF12 UAS-luciferase reporter, agonist luminescence; normalized to butyrate control. activation, % at 6.8 µM. 370,000 tested, 1.8% active;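 active means activation above a cutoff set at the mean of all screened compounds plus 3 SD, cut at about 10% in these data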;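 further: 0% = DMSO wells and 100% = sodium butyrate wells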
# DAX1 inh-2 = inhibitors of human orphan nuclear receptor DAX1 (NR0B1); HEK293 Gal4-DAX1 luciferase reporter, luminescence; inhibition, % at 6.75 µM; 340,000 tested, 0.99% active; AID 504766;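 active means inhibition above the mean over all tested compounds plus 3 SD, cut at about 4.2% in these data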;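 further: 0% = DAX1-transfected cells with DMSO and 100% = empty-vector control cells with DMSO; inhibition shows as a rise in luminescence from relieved DAX1 repression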
# AHR act = activators of human aryl hydrocarbon receptor; 320,000 tested, 2.5% active; activation, % at 5 µM; AHR-responsive luciferase reporter cells, luminescence; P35869; AID 2796; in the data active means activation above about 47%;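 further: 0% = vehicle wells and 100% = reference agonist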
# Target sequence (P35869 whole entry, looked up): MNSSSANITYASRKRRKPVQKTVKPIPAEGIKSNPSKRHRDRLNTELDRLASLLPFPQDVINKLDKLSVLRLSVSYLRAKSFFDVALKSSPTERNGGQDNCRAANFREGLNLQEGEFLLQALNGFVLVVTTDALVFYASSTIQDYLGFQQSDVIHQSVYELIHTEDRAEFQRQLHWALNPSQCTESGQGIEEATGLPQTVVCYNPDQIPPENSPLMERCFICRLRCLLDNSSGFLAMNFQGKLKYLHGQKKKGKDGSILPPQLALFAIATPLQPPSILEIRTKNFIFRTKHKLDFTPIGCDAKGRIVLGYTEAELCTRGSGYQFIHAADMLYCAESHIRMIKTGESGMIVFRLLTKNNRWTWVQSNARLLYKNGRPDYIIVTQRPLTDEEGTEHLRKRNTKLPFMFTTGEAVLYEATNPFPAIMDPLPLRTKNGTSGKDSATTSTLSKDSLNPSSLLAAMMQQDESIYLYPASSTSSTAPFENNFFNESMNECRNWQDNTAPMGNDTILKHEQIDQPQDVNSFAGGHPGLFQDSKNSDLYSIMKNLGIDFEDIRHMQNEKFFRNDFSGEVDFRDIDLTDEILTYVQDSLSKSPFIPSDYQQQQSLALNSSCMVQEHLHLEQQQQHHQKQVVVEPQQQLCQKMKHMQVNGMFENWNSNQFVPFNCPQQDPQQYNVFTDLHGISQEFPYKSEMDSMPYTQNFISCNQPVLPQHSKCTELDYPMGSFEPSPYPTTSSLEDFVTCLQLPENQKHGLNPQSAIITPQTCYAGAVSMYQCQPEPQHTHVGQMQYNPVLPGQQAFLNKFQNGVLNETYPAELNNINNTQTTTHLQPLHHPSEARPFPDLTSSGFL
# * hit, by the source's call; . = not tested or not shown. Sampled rows, rich in hits. Any-hit rate of the full collection: about 5.7%.
SMILES,ssDAF-12 act,hcDAF12 agonist,DAX1 inh-1,hgDAF-12 ag,DAX1 inh-2,AHR act
CCNc1nc(C)nc2c1oc1ccccc12,-2,-2,0,0,-1,14
Cc1cccc(N2CCN(CC(O)COc3ccccc3)CC2)c1 (configuration not stated),-2,-2,0,3,4.8*,.
Cc1nc(-c2ccc(C(=O)Nc3cccc(Br)c3)cc2)cs1,-1,2,0,11*,-3,-11
COc1ccc(C(=O)O/N=C(\N)c2ccccn2)cc1,-2,-2,0,-6,-3,-5
COc1ccc(OC)c(Nc2nc(-c3sc(NC(=O)c4ccccc4)nc3C)cs2)c1,.,.,.,.,.,55*
NNC(=O)c1sc(-c2ccc(Cl)cc2)cc1N,0,1,1,10,2,48*
COc1cc(NS(=O)(=O)c2ccc(NC(=S)NC(=O)/C=C/c3ccc(OC)c(OC)c3)cc2)ncn1,-1,0,0,0,-1,1
O=C(N/N=C/c1cccnc1)c1cccc(NC(=O)c2cccc(Br)c2)c1,-1,-2,0,3,-2,76*
O=C1N(c2ccccc2)CCN1c1ccccc1,0,5,2,11*,4,8
CCOC(=O)c1c(NC(=O)c2ccc(Cl)s2)sc(C)c1C,0,-1,0,0,0,3
Nc1c(Cl)cc(-c2csc(N3CCCC3c3nc4cc(Cl)c(Cl)cc4n3CCCO)n2)cc1Cl (configuration not stated),-1,-1,-1,-2,3,16
O=C1CC(c2ccc3c(c2)OCCO3)Oc2ccc([N+](=O)[O-])cc21 (configuration not stated),-2,-3,0,-5,4.7*,5
O=C(C=Cc1cccs1)c1cccs1,0,-1,0,5,0,.
COc1ccccc1N/C=C/c1onc(C)c1[N+](=O)[O-],0,4,3,9,-2,54*
CCOc1ccc(N/C=C/C(=O)c2ccc(OC)cc2)cc1,-1,-1,0,1,-1,5
CC(=O)Nc1cccc(NC(=O)CSc2nnnn2C)c1,-1,0,0,0,.,.
CCNC(=O)/N=C1/NC(=O)C(C(C)C)O1 (configuration not stated),0,-1,1,0,2,2
CCCc1nc2ccc(C)cn2c1Cc1cccc(Cl)c1,1.6*,5.6*,1,8,.,.
Oc1c(I)cc(Cl)c2cccnc12,-1,3,0,-1,0,16
N#CCCn1nc(-c2ccccc2)cc1Nc1ccccc1NC(=O)c1cccs1,-1,1,-1,-1,-1,49*
Cc1c(C(=O)NCCCN2CCOCC2)sc2ncnc(N3CCN(c4ccccc4)CC3)c12,-1,-1,-1,-3,-1,.
O=C(COc1ccc(Cl)cc1Cl)c1ccc[nH]1,-1,0,0,7,8.0*,10
COc1ccc(-c2cc(CS(=O)(=O)c3ccccc3)on2)cc1,-1,1,3,13*,4.5*,8
CCn1c(=O)cc(OCC(=O)Nc2ccccc2C#N)c2ccccc21,0,1,-1,0,2,73*
O=C(Nc1nccs1)c1cc(-c2ccncc2)nc2ccccc12,0,1,-1,1,0,56*
SMILES,ssDAF-12 act,hcDAF12 agonist,DAX1 inh-1,hgDAF-12 ag,DAX1 inh-2,AHR act
OC(COc1ccc(CN2CCCCO2)cc1)CN1CCCCC1 (configuration not stated),-1,0,0,0,0,2
O=C(Nc1cccc(C(=O)O)c1)/C(=C/c1ccc([N+](=O)[O-])cc1)NC(=O)c1ccccc1,-2,0,0,-2,2,2
Cc1sc2nc(CSc3ccc([N+](=O)[O-])cc3)[nH]c(=O)c2c1C,.,.,.,.,.,47*
CCN1CCCC1CNS(=O)(=O)c1ccc(F)c(Cl)c1 (configuration not stated),-1,-2,0,4,4.4*,-2
Cc1cc2[nH]c(=O)c(=O)[nH]c2cc1S(=O)(=O)Nc1ccccc1F,-1,-1,-1,-1,4.6*,4
O=C(N/N=C/c1cc(O)ccc1Br)c1cccnc1,-2,-3,-2,-8,-5,13
O=C(CSc1cccs1)Nc1cccc2ccccc12,0,5,2,11*,1,7
O=C(NS(=O)(=O)c1ccc(Cl)s1)c1ccccc1,-1,-1,-1,-1,2,-1
Cc1cc2c(C)ccc(C)c2nc1SCC(=O)c1cccs1,-2,1,0,-2,0,58*
Cc1cc(C)nc(SCC(=O)NNC(=O)c2cccs2)n1,-1,1,0,1,3,1
CCSc1nncn1/N=C/c1ccc(OC)c(OC)c1,-1,-1,0,4,0,48*
COc1ccc(S(=O)(=O)N2CCOCC2)cc1NC(=O)c1ccccc1-c1ccc(C(F)(F)F)cc1,-2,-2,0,1,0,3
CN(CC(=O)Nc1ccc(N2CCOCC2)cc1)Cc1c(O)ccc2ccccc12,-1,2,0,0,1,24
Cn1c(-c2ccccc2F)cc2onc(-c3ccccc3)c2c1=O,0,4,5.0*,12*,5.5*,-9
C=CCNC(=O)CN1CCC(O)(c2ccccc2)CC1,0,-2,1,-1,0,2
COc1cc(NC(=O)c2ccccc2-c2ccccc2)cc(OC)c1,-1,-1,0,1,-1,48*
CN1CCN(CC(O)COc2ccccc2)CC1 (configuration not stated),0,5,1,13*,2,0
CCOC(=O)N1CCN(C(=O)C2c3cc(OC)c(OC)cc3C(=O)N3CCc4ccccc4C23)CC1 (configuration not stated),-1,0,1,-2,1,-2
Clc1ccccc1-c1nnc2sc(-c3ccccn3)nn12,-1,-1,-2,-2,-1,.
O=C(/C=C/c1cccc([N+](=O)[O-])c1)OCC(=O)N1CCN(C(=O)c2ccco2)CC1,0,0,-1,12*,-2,3
c1ccc(-c2noc(-c3ccncc3)n2)nc1,-1,3,3.8*,8,1,3
c1ccc(Cc2c(-c3ccccc3)nc3c4ccccc4ccn23)cc1,0.9*,5,0,2,1,.
[O-]/[N+](=C\c1ccccc1)c1ccccc1,-1,1,0,3,1,3

# Screens from PubChem BioAssay.
